Reference: PubChem BioAssay (NCI)
Compounds without any hit were thinned out: in the full panel of roughly 83,000, 20% have a hit.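 The endpoint reported here, percent growth, reads 100 for growth as untreated, 0 for no net growth and -100 for all cells dead.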 Unmarked numbers belong to inactive results. Activity calls are given as the source filed them. Rule for the calls: active = growth percent below 10; inactive = the rest.

Experiments:
Assay in all cases: NCI-60 one-dose screen, 48 h (100 = growth as untreated, 0 = no growth, -100 = all killed)
Conditions in all cases: 10 µM unless noted
[1] = system: DU-145 prostate
[2] = system: K-562 leukemia
[3] = system: MALME-3M melanoma
[4] = system: MDA-MB-231 breast
[5] = system: RXF 393 renal
[6] = system: SF-268 CNS
[7] = system: SF-295 CNS
[8] = system: SF-539 CNS
[9] = system: UACC-257 melanoma
[10] = system: M14 melanoma

Structure (SMILES)	growth [1]	growth [2]	growth [3]	growth [4]	growth [5]	growth [6]	growth [7]	growth [8]	growth [9]	growth [10]
C[C@H](Nc1ncnc2ccc(-c3cnc(Cl)c(NS(C)(=O)=O)c3)cc12)c1ccccc1	-2.78% (active)	17.2%	-43.1% (active)	-17.1% (active)	-54.5% (active)	-3.03% (active)	-25.6% (active)	-42.8% (active)	-18.4% (active)	-13.5% (active)
C#CCN(C)CCCOc1ccc(NCc2ccc(/C=C/C(=O)NO)cc2)cc1Cl	13.7%	15.3%	4.84% (active)	16.1%	-56.2% (active)	12.9%	-65.5% (active)	-7.77% (active)	21%	0.456% (active)
CCCCc1nc2c(N)nc3ccccc3c2n1Cc1cccc(CN)c1	60.2%	3.82% (active)	22.6%	57.3%	47.6%	48.7%	55.8%	5.63% (active)	-62.3% (active)	-89.2% (active)
CCc1cc2c(cc1Cl)nc1c(=O)[nH]c(=O)nc-1n2CCOCC(C)(C)C	94.5%	57.4%	-9.68% (active)	67.2%	75.5%	88.1%	71.8%	84.2%	73.3%	61.8%
Clc1ccc(CSc2nnc(-c3ccc(Cl)cc3)n2-c2ccccc2)cc1	95.8%	91.3%	86.3%	77.7%	57.1%	70.2%	78.4%	65.1%	87.6%	85.4%
Cc1ccccc1N1CCN(C2=C(Cl)C(=O)c3ncccc3C2=O)CC1	20.3%	7.01% (active)	-14.5% (active)	88.3%	-10.9% (active)	80.2%	86.8%	78.9%	21.7%	36.2%
COc1ccc(/C=N/N=C(/c2ccccc2)c2ccc3nc(-c4ccc(Cl)cc4)[nH]c3c2)cc1	86.5%	47.9%	90.6%	95%	83.3%	88.7%	81.3%	87.7%	101%	75.3%
Cc1nc(N)sc1-c1csc(Nc2ccc(C(F)(F)F)cc2)n1	35.8%	22.5%	10.1%	20.1%	18.3%	49.5%	7.89% (active)	27.1%	37.2%	28.4%
CC(C)(C)Nc1nc2c(OCCc3ccccc3)cccn2c1-c1ccc([N+](=O)[O-])cc1	86.2%	39.7%	83.6%	80.9%	63.5%	71.2%	43.8%	76.5%	88.7%	60.5%
COCCOc1ccc2ncc(C#Cc3cncc(C(=O)Nc4ccc(CN5CCN(C)CC5)c(C(F)(F)F)c4)c3)n2n1	7.72% (active)	-18% (active)	-72.3% (active)	-28.5% (active)	-91.2% (active)	-19.6% (active)	31%	8.57% (active)	28.1%	-90.5% (active)
Cc1ccsc1[C@H]1c2[nH]c3ccccc3c2C[C@H]2C(=O)N(CCCCCCC(=O)NO)CC(=O)N12	90.6%	58.2%	25.6%	96.8%	85.9%	105%	95.1%	77.9%	76%	86.4%
Cn1c(SCC(=O)c2ccco2)nc2ccccc2c1=O	106%	92%	98.3%	93.8%	124%	102%	104%	96.6%	99.7%	97.2%
CC1=C(C)C(=O)C(Nc2ccc(C)cc2)=C(Br)C1=O	106%	-21.3% (active)	112%	70.1%	97.7%	97.3%	98.1%	100%	93.8%	106%
Cc1ccc2c(n1)C(=O)C(Cl)=C(Nc1ccc(C(C)C)cc1)C2=O	16.2%	0.714% (active)	-33.9% (active)	-41% (active)	-93.6% (active)	77.1%	82.8%	96.2%	-70.3% (active)	25.6%
COc1ccc2[nH]cc(-c3nc(N)nnc3-c3cn(C)c4ccc(Br)cc34)c2c1	48.8%	5.19% (active)	42.2%	48.1%	5.35% (active)	39.4%	20.1%	18.1%	46.8%	5.3% (active)
NS(=O)(=O)c1nnc(/N=C/c2c(O)[nH]c3ccccc23)s1	114%	110%	109%	92.3%	118%	102%	99.2%	96.3%	107%	94%
CCOC(=O)c1c(NC(=O)c2ccc(C(F)(F)F)cc2)sc2c3c(ccc12)OCN(C)C3	21.6%	-28.3% (active)	72.6%	10.9%	-70% (active)	63.6%	66.2%	-73.1% (active)	71.6%	30.1%
CCOc1cccc(/C(N)=N/C(N)=N/c2nc3ccccc3s2)c1	83.4%	77.3%	115%	74.3%	110%	86.5%	37.7%	104%	113%	93.2%
C(=N\Nc1nc(N/N=C/c2ccc3c(c2)OCO3)nc(N2CCCCC2)n1)/c1ccc2c(c1)OCO2	99.8%	41.1%	120%	90.7%	79.7%	100%	77.8%	87.6%	108%	97.3%
Cc1ccc2c(n1)C(=O)C(Cl)=C(Nc1ccc(C#N)cc1)C2=O	112%	5.72% (active)	27%	92.3%	92.1%	97%	118%	100%	74.8%	86.2%
CC(C)C(/C=C/c1[nH]ncc1-c1cc(Cl)ccc1O)N1CCOCC1 (stereo not given)	100%	82.3%	106%	106%	88.3%	88.5%	96%	97.5%	103%	97.5%
O=C(COc1ccc(/C=C2\C(=O)Nc3ccc(Cl)cc32)cc1)Nc1ccc(Cl)cc1	53.7%	28.2%	81.2%	76.6%	75.4%	51.1%	59.2%	75.3%	82.5%	7.47% (active)
N#Cc1c(-c2ccc(Br)cc2)cc(-c2c[nH]c3ccccc23)nc1N	70%	18.6%	73.9%	46%	25.9%	56.9%	52.4%	43%	94.4%	44.6%
O=C1c2ccccc2C23C(=C(c4cncnc4)c4ccccc42)CCCN13 (stereo not given)	101%	102%	94.7%	101%	104%	91.6%	95.9%	102%	108%	98.6%
CN1CCN(c2ccc(Nc3nc(NCCNC(=O)c4ccc(F)cc4)c4sccc4n3)cc2)CC1	87.8%	19.8%	-54.2% (active)	59.4%	14.1%	73.8%	61%	-64.7% (active)	0.258% (active)	-10.1% (active)
Cc1[nH]c(C(=O)Nc2ccc(S(=O)(=O)N3CCCCC3)cc2OCCOCCOCCOCCOCCOCCOCCOCCOCCOc2cc(S(=O)(=O)N3CCCCC3)ccc2NC(=O)c2[nH]c(C)c3c2CCCCC3=O)c2c1C(=O)CCCC2	47.3%	19.2%	3.69% (active)	11.6%	47%	44.3%	30.8%	14.1%	-27% (active)	14%
